Results on eleven molecules are retold here after PubChem BioAssay (NCATS).

The target of test [1] is Tyrosine-protein kinase Yes (Homo sapiens) (UniProt P07947). The test is described as follows: qHTS for small molecule inhibitors of Yes1 kinase: Primary Screen (AID 686947). Further: nearly all actives have a fitted effect of over 60% in size. Further: potency means the concentration at half of the fitted maximal effect. The method in brief:
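ADP-Glo luminescence readout; final 4 nM Yes1, 0.1 mM ATP, 0.3 mg/mL poly(E4Y), Tris pH 7.5, MgCl2, DTT, Brij-35. 20 min compound preincubation, 60 min reaction at RT. Normalized to DMSO wells with and without enzyme.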

A short description of test [2]: qHTS for small molecule inhibitors of Yes1 kinase: Counter Assay (AID 686950).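 Further: no kinase present so only ADP-Glo detection of a fixed ADP amount is tested; luminescence from ADP-Glo reporting ADP in a fixed ATP and ADP mixture; 0% = DMSO wells with ATP plus ADP and -100% = ATP-only wells without ADP.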 The procedure, abridged: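 Luminescence read-out from ADP-Glo quantifies a fixed ADP amount (0.02 mM ADP with 0.08 mM ATP) after 60 min at room temperature; signal is normalized between DMSO wells with ATP/ADP and with 0.1 mM ATP alone.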
Test [3] can be described thus: qHTS Assay for Identifying Gametocytocidal Compounds (AID 743244). Further: potency means the concentration at half of the fitted maximal effect.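 On max response: on the % scale 0 is the no-effect control and ±100 the full control effect; actives lower the fluorescent signal which means gametocytes are killed.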 Particulars: P. falciparum 3D7 stage III-V gametocytes, alamarBlue, 72 h; max response: stronger effect = lower value. The method in brief: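 In this qHTS viability screen, late-stage 3D7 gametocytes are incubated with compound for 72 h, then with alamarBlue for 24 h; reduced resorufin fluorescence marks killing.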

A short description of test [4]: qHTS profiling for inhibitors of Plasmodium falciparum (3D7) proliferation (AID 743322; call rule not given here;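 further: infected erythrocytes exposed to compound for 72 h before lysis; 100% = DMSO vehicle wells and 0% = 0.29 µM artemisinin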). As to conditions: P. falciparum 3D7 proliferation; at 28.7 µM (top of the series) unless noted. The procedure, abridged:
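Erythrocytes infected with P. falciparum (0.3% parasitemia, 2.5% hematocrit) incubated with compounds 72 h at 37 C, 5% CO2. Lysis with saponin/Triton buffer containing SYBR Green I, overnight at room temperature in the dark; DNA fluorescence (485/535 nm) normalised to 0.29 uM artemisinin and DMSO.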

Test [5] in a line: qHTS profiling for inhibitors of Plasmodium falciparum (DD2) proliferation (AID 743323; call rule not given here). Particulars: lower = more inhibition; at 28.7 µM (top of the series) unless noted. The method in brief:
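Parasite proliferation measured via DNA-dye fluorescence, as uninfected erythrocytes lack DNA. Cultures at 0.3% parasitemia and 2.5% hematocrit incubated 72 h with compound; signal scaled between vehicle and 0.29 uM artemisinin wells.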

Records with an inconclusive call do not appear. Activity calls are given as the source filed them. Unless noted, the call rests on the fitted dose curve; in most records, active means well fitted curve in the direction sought with a large enough effect; inconclusive means small, poorly fitted or top-dose-only effect, or another doubt; inactive means no such curve, though single readings can be large; an effect the other way counts as inactive or inconclusive.

Sequence of Tyrosine-protein kinase Yes (Homo sapiens) (P07947 whole entry, looked up): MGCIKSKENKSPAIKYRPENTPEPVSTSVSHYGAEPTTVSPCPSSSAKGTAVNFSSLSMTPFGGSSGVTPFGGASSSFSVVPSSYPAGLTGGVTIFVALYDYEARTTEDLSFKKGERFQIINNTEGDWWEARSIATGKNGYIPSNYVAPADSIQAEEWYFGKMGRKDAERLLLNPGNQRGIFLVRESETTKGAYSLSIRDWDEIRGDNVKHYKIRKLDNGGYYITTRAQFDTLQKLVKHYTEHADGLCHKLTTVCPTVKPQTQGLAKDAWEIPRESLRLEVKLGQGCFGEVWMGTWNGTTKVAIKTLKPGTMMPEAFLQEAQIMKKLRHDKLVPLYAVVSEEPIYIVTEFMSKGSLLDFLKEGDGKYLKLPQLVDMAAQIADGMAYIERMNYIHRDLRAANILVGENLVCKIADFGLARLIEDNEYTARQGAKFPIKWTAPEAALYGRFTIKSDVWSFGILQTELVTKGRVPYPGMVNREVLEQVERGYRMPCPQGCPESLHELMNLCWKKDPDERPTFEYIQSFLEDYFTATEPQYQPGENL

`CC(C)n1c(C=C[C@H](O)C[C@H](O)CC(=O)O)c(-c2ccc(F)cc2)c2ccccc21`: the Potency entry in test [1] is “inactive”. The result in test [2] was inactive. Besides, in test [3], the max response is -4.13% (inactive).

In the case of `CC(C)Oc1cc(Nc2nc(N[C@@H](C)c3ccc(F)cn3)ncc2Cl)[nH]n1`, the Potency is 0.0061 µM (active) in test [1] and 2.35 µM (active) in test [3]. Further, the outcome in test [2] was inactive. Also, the remaining parasite growth % (stronger effect = lower value) in test [4] is 3.18%. The activity, percent of control in test [5] amounted to 5.44%.

As to `O=C1C(CCC(O)c2ccc(F)cc2)C(c2ccc(O)cc2)N1c1ccc(F)cc1` (stereo not drawn), the Potency result in test [1] is “inactive”. Also, the outcome in test [2] was inactive. The max response in test [3] was 8.66% (inactive). Further, the remaining parasite growth % (stronger effect = lower value) in test [4] was 18.4%. In addition, the activity, percent of control in test [5] is 83.7%.

Turning to `Cc1cccc(Nc2nc(N[C@@H]3CCCC[C@H]3N)ncc2C(N)=O)c1`, the Potency in test [1] was 0.387 µM (active); in test [3] it was 9.35 µM (active). The outcome in test [2] was inactive. In test [4], the remaining parasite growth % (stronger effect = lower value) came out at 0.221%. Also, the activity, percent of control in test [5] is 4.78%.

Take `CC(O)=C(C#N)C(=O)Nc1ccc(C(F)(F)F)cc1`: the Potency result in test [1] was “inactive”. Moreover, the molecule was called inactive in test [2]. For the same molecule, in test [3], the max response was 27.1% (inactive). In addition, in test [4], the remaining parasite growth % (stronger effect = lower value) amounted to 89.8%. Further, the activity, percent of control in test [5] turned out to be 95.5%.

`CN(C)CCCNC(=O)c1ccc(-c2cc(O)c3ncccc3c2)cc1`: the figures for the Potency in test [1] and in test [3] were 38.7 µM (active) and 2.96 µM (active), respectively. Moreover, the result in test [2] was inactive. Besides, the remaining parasite growth % (stronger effect = lower value) in test [4] turned out to be 3.59%. For the same molecule, in test [5], the activity, percent of control came out at 5.19%.

On to `CCc1cc(-c2n[nH]c(C)c2-c2ccc3c(c2)OCCO3)c(O)cc1O`, for which the Potency in test [1] is 4.34 µM (active). The outcome in test [2] was inactive. In test [3], the max response was -4.02% (inactive). Also, the remaining parasite growth % (stronger effect = lower value) in test [4] was 99.3%. Further, the activity, percent of control in test [5] was determined as 90.4%.

In the case of `CNC(=O)c1cc(COc2nnc(Nc3ccc(Cl)cc3)c3ccoc23)ccn1`, the Potency entry in test [1] was “inactive”. For the same molecule, the molecule was classed as inactive in test [2]. Besides, in test [3], the max response was 13% (inactive). Besides, the remaining parasite growth % (stronger effect = lower value) in test [4] amounted to 54.7%. The activity, percent of control in test [5] was 68.5%.

For `Nc1ccc(-c2ccc3ncc4ccc(=O)n(-c5cccc(C(F)(F)F)c5)c4c3c2)cn1`, the figures for the Potency in test [1] and in test [3] were 27.4 µM (active) and 0.027 µM (active), respectively. In addition, in test [2], the call was inactive. The remaining parasite growth % (stronger effect = lower value) in test [4] was -1.33%. The activity, percent of control in test [5] is -0.278%.

For `CN1C(=O)C(Cc2c[nH]c3ccccc23)NC1=S` (stereo not drawn), the Potency entry in test [1] is “inactive”. Moreover, the outcome in test [2] was inactive. Besides, the max response in test [3] was 15.9% (inactive). In test [4], the remaining parasite growth % (stronger effect = lower value) was determined as 109%. Besides, the activity, percent of control in test [5] was determined as 91.5%.

Turning to `Cc1ccc(C(=O)N(CCCN)[C@@H](c2nc3cc(Cl)ccc3c(=O)n2Cc2ccccc2)C(C)C)cc1`, the Potency entry in test [1] was “inactive”. In addition, the result in test [2] was inactive. Further, in test [3], the Potency is 18.7 µM (active). Besides, in test [4], the remaining parasite growth % (stronger effect = lower value) is -0.752%. In addition, the activity, percent of control in test [5] was found to be 0.933%.
